From PubChem BioAssay AID1159580 (chemical genetic matrix, 2015)
Where “and” joins values, the source holds several entries; their conditions need not be identical. Equal entries are not always repeated. In all, about 5,500 compounds went through this assay and about 2,000 (36%) were called active. About 18% were inconclusive and are not listed. No stated cut-off is given here; in the data, active means normalized growth mostly below about 0.91 (no sharp cut-off); inconclusive means no clear call, values can overlap the other calls; inactive means mostly above about 0.92. The list shows a part of the results.

Assay: chemical genetic growth profiling, strain panel (AID 1159580);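 further: tested at 20 µM; growth read once vehicle control cultures reached saturation at 30 °C; 1 = growth at the plate median or of vehicle wells; lower values mean less growth of the strain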
Conditions: S. cerevisiae deletion strains, growth OD

Measured: normalized growth

CCC1(C)CC(=O)NC1=O (stereo not given)
inactive: locus YAL013W, strain DEP1, active compounds read low 1.01 and 1.05 | locus YAL021C, strain ccr4, active compounds read low 0.987 | locus YAL026C, strain drs2, active compounds read low 0.986 | locus YAL030W, strain snc1, active compounds read low 0.954 | locus YAL040C, strain CLN3, active compounds read low 0.994 | locus YBL061C, strain skt5, active compounds read low 0.993 | locus YBR009C, strain hhf1, active compounds read low 0.97 | locus YBR021W, strain FUR4, active compounds read low 1.01 | locus YBR023C, strain chs3, active compounds read low 0.958 | locus YBR171W, strain sec66, active compounds read low 0.983 | locus YBR229C, strain ROT2, active compounds read low 1.01 | locus YBR231C, strain swc5, active compounds read low 0.991 | locus YBR279W, strain paf1, active compounds read low 0.973 | locus YCL011C, strain gbp2, active compounds read low 0.992 | locus YCL016C, strain dcc1, active compounds read low 0.986 | locus YCL029C, strain bik1, active compounds read low 1.02 | locus YCL061C, strain MRC1 (second series), active compounds read low 1.01 | locus YCL069W, strain vba3, active compounds read low 0.977 | locus YCR088W, strain abp1, active compounds read low 0.974 | locus YDL005C, strain med2, active compounds read low 0.974 | locus YDL035C, strain GPR1, active compounds read low 0.999 | locus YDL040C, strain nat1, active compounds read low 0.995 | locus YDL074C, strain BRE1, active compounds read low 0.977 | locus YDL101C, strain DUN1, active compounds read low 1.01 | locus YDL134C, strain PPH21, active compounds read low 1.02 | locus YDL185W, strain tfp1, active compounds read low 1.02 | locus YDL192W, strain arf1, active compounds read low 1.02 | locus YDR001C, strain nth1, active compounds read low 0.964 | locus YDR069C, strain doa4, active compounds read low 0.991 | locus YDR101C, strain arx1, active compounds read low 1.04 | locus YDR137W, strain rgp1, active compounds read low 0.979 | locus YDR150W, strain NUM1, active compounds read low 1.01 | locus YDR159W, strain sac3, active compounds read low 0.986 | locus YDR162C, strain NBP2, active compounds read low 1.02 | locus YDR195W, strain ref2 0.953 | locus YDR297W, strain sur2, active compounds read low 0.981 | locus YDR318W, strain mcm21, active compounds read low 1.01 | locus YDR334W, strain swr1, active compounds read low 0.952 | locus YDR335W, strain msn5, active compounds read low 0.969 | locus YDR363W, strain ESC2, active compounds read low 1.02 | locus YDR388W, active compounds read low 1.02 | locus YDR392W, strain spt3, active compounds read low 0.962 | locus YDR502C, strain sam2, active compounds read low 1.01 | locus YEL003W, strain gim4, active compounds read low 0.978 | locus YEL037C, strain rad23, active compounds read low 0.975 | locus YEL061C, strain CIN8 (second series), active compounds read low 0.982 | locus YEL061C, strain CIN8, active compounds read low 1.01 | locus YER002W, strain NOP16, active compounds read low 1.01 | locus YER015W, strain faa2, active compounds read low 0.96 | locus YER016W, strain bim1, active compounds read low 0.981 | locus YER110C, active compounds read low 1.02 | locus YER111C, strain swi4, active compounds read low 0.983 | locus YER155C, strain BEM2 (second series), active compounds read low 0.973 | locus YER155C, strain BEM2, active compounds read low 0.999 | locus YER167W, strain BCK2, active compounds read low 1.01 | locus YFR010W, strain ubp6, active compounds read low 0.974 | locus YGL078C, strain dbp3, active compounds read low 1.01 | locus YGL086W, strain mad1, active compounds read low 1.01 | locus YGL167C, strain pmr1, active compounds read low 0.982 | locus YGL173C, strain kem1, active compounds read low 0.98 | locus YGL227W, strain vid30, active compounds read low 0.985 | locus YGL240W, strain doc1, active compounds read low 0.971 | locus YGL248W, strain PDE1, active compounds read low 1 | locus YGL253W, strain hxk2, active compounds read low 0.981 | locus YGR078C, strain PAC10, active compounds read low 1 and 0.997 | locus YGR135W, strain pre9, active compounds read low 1.02 | locus YGR229C, strain SMI1, active compounds read low 1.01 and 1.03 | locus YGR252W, strain gcn5, active compounds read low 0.98 | locus YHR013C, strain ard1, active compounds read low 0.94 | locus YHR027C, strain rpn1, active compounds read low 0.978 | locus YHR030C, strain SLT2, active compounds read low 1.01 and 0.972 | locus YHR079C, strain IRE1 (second series), active compounds read low 1.02 | locus YHR079C, strain IRE1, active compounds read low 0.978 | locus YHR094C, strain hxt1, active compounds read low 1.02 | locus YHR129C, strain ARP1, active compounds read low 1 | locus YHR142W, strain chs7, active compounds read low 0.967 | locus YHR200W, strain rpn10, active compounds read low 1.02 | locus YIL066C, strain RNR3, active compounds read low 1.01 | locus YIL073C, strain SPO22, active compounds read low 1.06 | locus YIL125W, strain kgd1, active compounds read low 1.01 | locus YIR030C, strain dcg1, active compounds read low 1.02 | locus YJL092W, strain hpr5, active compounds read low 0.974 | locus YJL095W, strain BCK1 (second series), active compounds read low 0.982 | locus YJL095W, strain BCK1, active compounds read low 0.989 and 0.973 | locus YJL115W, strain asf1, active compounds read low 0.959 | locus YJL129C, strain trk1, active compounds read low 0.943 | locus YJL134W, strain LCB3, active compounds read low 1.01 | locus YJL154C, strain vps35, active compounds read low 0.971 | locus YJL164C, strain tpk1, active compounds read low 0.974 | locus YJL166W, strain qcr8, active compounds read low 0.974 | locus YJL168C, strain set2, active compounds read low 1.01 | locus YJL187C, strain SWE1 (second series), active compounds read low 1.01 | locus YJL187C, strain SWE1, active compounds read low 0.98 | locus YJR043C, strain POL32, active compounds read low 1.02 | locus YJR066W, strain TOR1, active compounds read low 0.95
